Where “and” joins values, the source holds several entries; their conditions need not be identical. Equal values may be shown once. Out of some 230,000 compounds screened, about 1,500 (0.65%) were called active. Where a call stands in place of a potency, no number is given. Another 3% or so got no clear call; they are omitted. This is one part of a sample in which actives are shown more often than they occur. The call rests on the fitted dose curve; in most records, active means well fitted inhibition curve with a large enough effect; inconclusive means small, poorly fitted or top-dose-only effect; inactive means no such curve, though single readings can be large or run the other way. Where a structure was tested more than once in an assay, its records may differ in their call.
What follows are molecules tested against Lethal(3)malignant brain tumor-like protein 1 (Homo sapiens) (UniProt Q9Y468) (assay: qHTS Assay for the Inhibitors of L3MBTL1). Conditions: AlphaScreen L3MBTL1–H3K9me1 peptide binding; series mostly up to 57.1 µM.
Lethal(3)malignant brain tumor-like protein 1 (Homo sapiens), sequence (Q9Y468 whole entry, looked up): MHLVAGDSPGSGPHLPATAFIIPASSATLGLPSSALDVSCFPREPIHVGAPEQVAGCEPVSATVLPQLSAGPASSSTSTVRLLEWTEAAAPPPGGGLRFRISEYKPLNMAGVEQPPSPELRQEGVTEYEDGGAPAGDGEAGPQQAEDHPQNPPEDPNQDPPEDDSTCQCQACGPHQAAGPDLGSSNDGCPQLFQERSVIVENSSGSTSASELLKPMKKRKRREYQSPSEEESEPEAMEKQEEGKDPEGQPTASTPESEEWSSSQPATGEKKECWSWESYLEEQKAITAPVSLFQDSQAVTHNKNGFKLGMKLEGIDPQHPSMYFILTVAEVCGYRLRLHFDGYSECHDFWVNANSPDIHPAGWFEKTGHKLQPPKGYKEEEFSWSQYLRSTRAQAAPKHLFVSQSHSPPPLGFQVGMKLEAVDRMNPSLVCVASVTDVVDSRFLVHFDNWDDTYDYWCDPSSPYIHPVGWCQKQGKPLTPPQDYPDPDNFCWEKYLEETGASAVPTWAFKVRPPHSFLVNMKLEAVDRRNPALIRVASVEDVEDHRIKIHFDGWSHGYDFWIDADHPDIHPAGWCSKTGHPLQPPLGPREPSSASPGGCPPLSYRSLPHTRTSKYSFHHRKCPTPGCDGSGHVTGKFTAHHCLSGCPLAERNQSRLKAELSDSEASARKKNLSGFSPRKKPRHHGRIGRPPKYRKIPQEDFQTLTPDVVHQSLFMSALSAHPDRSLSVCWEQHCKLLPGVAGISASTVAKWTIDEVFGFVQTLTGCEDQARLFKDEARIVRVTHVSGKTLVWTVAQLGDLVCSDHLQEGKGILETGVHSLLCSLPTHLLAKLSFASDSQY
Procedure, shortened: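 AlphaScreen proximity signal between nickel-chelate acceptor and streptavidin donor beads (final 10 ug/mL) reports binding of 50 nM L3MBTL1 to 75 nM biotin-H3 K9me1 peptide; complex incubated with compounds 30 min at room temperature; cefsulodin titration as control.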
Further: nearly all actives have a fitted effect of over 60% in size.
Potency means the concentration at half of the fitted maximal effect.

Compound	Potency	activity, negative = inhibition
Cc1ccc(C2(C)NC(=O)N(CC(=O)N3CC(=O)Nc4ccccc43)C2=O)cc1 (stereo not drawn)	inactive	
CN(C(=O)CSc1nnc(-c2ccc(C(C)(C)C)cc2)n1C)C1CCS(=O)(=O)C1 (stereo not drawn)	inactive	
Cc1nc2ccccc2nc1N/N=C/c1ccc(O)cc1O	14.1 µM (active)	
CCOC(=O)c1c(C)[nH]c(C(=O)NCc2ccccc2OC)c1C	inactive	
Cc1nnc(SCC(=O)Nc2cccc(N)c2)n1-c1ccccc1	inactive	
Cc1c(C(=O)N/N=C/c2ccccc2)[nH]c2c([N+](=O)[O-])cccc12	inactive	
O=C(N/N=C/c1c(Cl)[nH]c2ccccc12)c1sc2ccccc2c1Cl	inactive	
CCCCN(C(=O)CCNC(=O)NC12CC3CC(CC(C3)C1)C2)c1c(N)n(CCCC)c(=O)[nH]c1=O	inactive	
Oc1c(C(c2ccccn2)N2CCOCC2)ccc2cccnc12 (stereo not drawn)	8.91 µM (active)	
Cc1csc(SCC(=O)N(c2ccccc2)C(C)C)n1	inactive	
Cc1ccc(S(=O)(=O)NC[C@H]2O[C@@H](n3cnc4c(N)ncnc43)[C@H](O)[C@@H]2O)s1	inactive	
Cc1ccc(S(=O)(=O)CCC(=O)OCC(=O)NCCc2ccc(S(N)(=O)=O)cc2)cc1	inactive	
O=c1cc(N2CCN(Cc3ccccc3)CC2)c(-c2ccccc2)n[nH]1	inactive	
COc1cc(OC)cc(C(=O)OCC(=O)Nc2ccc(F)cc2F)c1	inactive	
CCOCCOC(=O)C1=C(C)NC(=O)NC1c1ccc2c(c1)OCO2 (stereo not drawn)	inactive	
CC1CN(C(=O)c2ccc([N+](=O)[O-])s2)CC(C)O1 (stereo not drawn)	inactive	
C=CCOc1c(Br)cc(/C=N\n2nnnc2N)cc1OC	inactive	
CSc1nc(-c2ccco2)nn1C(=O)CCc1ccccc1	inactive	
CC[C@]12c3[nH]c4ccc(Cl)cc4c3CCN1C(=O)[C@@H](CC(=O)NCCN1CCOCC1)C[C@@H]2C(=O)N1CCN(C(=O)C2CC2)CC1	inactive	
Cc1ccc(/C([O-])=C(/C(=S)NCc2ccco2)[n+]2ccccc2)cc1[N+](=O)[O-]	10 µM (active)	
O=C(N/N=C/c1ccco1)c1ccc(C(=O)N/N=C/c2ccco2)o1	inactive	
CC(C)(C)c1ccc(NC(=O)NCc2ccco2)cc1	inactive	
O=C(Cc1ccc(S(=O)(=O)N2CCOCC2)s1)N1CCN(c2ccc(C(F)(F)F)cc2[N+](=O)[O-])CC1	inactive	
Cn1cccc1/C=C1\SC(=O)N(CC(=O)Nc2ccc(F)cc2)C1=O	inactive	
O=C(NCc1ccccn1)c1cc(-c2ccccc2Cl)on1	inactive	

Compound	Potency	activity, negative = inhibition
O=C(Nc1ccc(NC(=O)c2cccs2)cn1)c1ccco1	inactive	
COc1ccc(Cc2nnc(NC(=O)c3ccc(OC)cc3OC)s2)cc1		1.66% [at 2.29 µM] (inactive)
CC[C@]12c3[nH]c4ccc(OC)cc4c3CCN1C(=O)C(CC(=O)NCCN1CCOCC1)C[C@@H]2C(=O)N1CCN(C(=O)C2CC2)CC1 (stereo partly drawn)	inactive	
O=[N+]([O-])c1ccc(C=Nc2ccc(Cl)cc2Cl)s1	25.1 µM (active)	
COc1cc(C=NNC(=O)c2cccnc2)ccc1OC(=O)c1ccccc1F	inactive	
CCOC(=O)[C@@H]1[C@H]2COc3cc(OC)ccc3[C@@H]2N2C(=O)N(c3cccc(C)c3)C(=O)[C@@]12C	inactive	
O=[N+]([O-])c1cccc(/C([O-])=C(/C(=S)Nc2ccccc2F)[n+]2ccccc2)c1	inactive	
COc1cc2c(-c3ccc4c(c3)OCO4)c(-c3ccsc3)oc(=O)c2cc1OC	inactive	
Cc1ccsc1C(=O)N/N=C/c1ccc([N+](=O)[O-])cc1	inactive	
Cc1ccc(Cn2c(C)nc3c(c2=O)c2nc4ccccc4nc2n3Cc2ccco2)cc1	17.8 µM (active)	
COc1cccc2c(C)c(C(=O)O)[nH]c12	25.1 µM (active)	
CCOc1ccccc1/C=c1\sc2nc(-c3ccco3)nn2c1=O	15.8 µM (active)	
CCc1nnc(NC(=O)Cc2cccs2)s1	inactive	
CCOC(=O)N1CCN(C(=O)c2ccccc2SCC(=O)NCC2CCCCC2)CC1	inactive	
COCCCn1c2nc3ccccc3nc2c2c(=O)n(Cc3ccc(Cl)cc3)c(C)nc21	inactive	
COc1ccc2nc3n(c(=O)c2c1)-c1cc(C)ccc1C(=O)NC3Cc1ccc(O)cc1 (stereo not drawn)	inactive	
O=C(NCc1ccccn1)c1ccc2nc(-c3ccco3)c(-c3ccco3)nc2c1	3.55 µM (active)	
C[C@H](NC(=O)c1nc[nH]c1C(=O)NCC(=O)OC(C)(C)C)c1ccccc1	inactive	
CC(C)(C)c1cc(C(=O)N/N=C/c2ccc([N+](=O)[O-])s2)n[nH]1	inactive	
CC(OC(=O)c1ccc([N+](=O)[O-])cc1)C(=O)NCC1CCCCC1 (stereo not drawn)	inactive	
Cc1ccc(-c2nnc(-c3ccc(NC(=O)c4cccs4)cc3)o2)cc1	inactive	
CN(CC(=O)O)C(=O)c1ccccc1	inactive	
COc1ccccc1N1CC(C(=O)NCCN2C(=O)S/C(=C\c3cccnc3)C2=O)CC1=O (stereo not drawn)	inactive	
CCOC(=O)Cc1csc(NC(=O)Nc2ccccc2)n1	inactive	
Cc1cccc(N=C2SC(C)CN2C(=O)CN2C(=O)NC3(CCCC3)C2=O)c1 (stereo not drawn)	inactive	

Compound	Potency	activity, negative = inhibition
CCN(CC)C(CNC(=O)CSc1nnnn1-c1cccc(F)c1)c1ccco1 (stereo not drawn)	inactive	
CCCn1c(C)cc(/C=C(\C#N)C(=O)OCC(=O)N(C)c2c(N)n(Cc3ccccc3)c(=O)[nH]c2=O)c1C	inactive	
O=C(COC(=O)c1ccc(F)cc1F)Nc1ncccn1	20 µM (active)	
CC(Cc1ccccc1)C(=O)N(C)Cc1ccccc1 (stereo not drawn)	inactive	
CCc1ccc(NC(=O)c2ccc(Cn3cc([N+](=O)[O-])cn3)cc2)cc1	inactive	
Cc1nc2ccccc2c(=O)n1Cc1ccc([N+](=O)[O-])cc1	inactive	
Cn1nnnc1SCC(=O)Nc1cccc(S(=O)(=O)N2CCCCC2)c1	inactive	
CCOc1cccc(NC(=O)CC#N)c1		-26.1% [at 11.4 µM] (inactive)
COCC(=O)N1CCCC(C(=O)c2ccc(C(F)(F)F)cc2)C1 (stereo not drawn)	inactive	
CC(=O)c1c(C)[nH]c(C(=O)COc2ccc3c(C)cc(=O)oc3c2)c1C	inactive	
c1ccc(CSc2nnc(-c3ccco3)c(-c3ccco3)n2)cc1	7.94 µM (active)	
COc1ccc(CCNC(=S)N2CCN(S(=O)(=O)c3ccc(F)cc3)CC2)cc1	inactive	
COc1ccc(S(=O)(=O)N2CCCCC2)cc1NC(=O)COc1ccccc1	inactive	
Cc1csc(=O)n1CC(=O)Nc1ccc(S(C)(=O)=O)cc1	inactive	
CSc1nnc(SCc2nc3sc(C(=O)O)c(C)c3c(=O)[nH]2)s1	3.16 µM (active)	
O=C(COC(=O)COc1cc(Cl)c(Cl)cc1Cl)NC1CC1	inactive	
CC(OC(=O)CNC(=O)c1ccc(Cl)c([N+](=O)[O-])c1)C(=O)NCc1ccco1 (stereo not drawn)	inactive	
Cc1cc(=O)[nH]c(Nc2cccc(Br)c2)n1	inactive	
CC(C)(C)NS(=O)(=O)NC(=O)C1=C(N2CCCC2)COC1=O	inactive	
CC(=O)c1c(C)n(-c2ccc(C)cc2)c2ccc(O)cc12	inactive	
CCC(CO)Oc1cc(NC(=O)c2cccc3ccccc23)c2ncn(C(C)C)c2c1 (stereo not drawn)	inactive	
Oc1ccc(N=Cc2sc3ccccc3c2Cl)cc1	31.6 µM (active)	
O=C(COC(=O)c1ccc(O)cc1)Nc1nccs1	inactive	
O=c1ccc2c(-c3ccccc3S(=O)(=O)O)c3ccc(O)c(O)c3oc-2c1O	0.251 µM (active)	
Cc1ccc(N=C2NC(=O)/C(=C/C=C/c3ccco3)S2)cc1C	22.4 µM (active)	

Compound	Potency	activity, negative = inhibition
O=C1CSc2ccc(C(=O)NCc3ccccn3)cc2N1	inactive	
CCCc1nc2c(c(=O)c3ccccc3n2C)c(=O)n1-c1cc(C)cc(C)c1	inactive	
COC(=O)[C@]1(C)CCC[C@@]2(C)C3CC[C@]4(OC(C)=O)C[C@@]3(CCC21)CC4=NO (stereo partly drawn)	inactive	
COc1ccc(NS(=O)(=O)c2ccc(C)c(C(=O)N(C)Cc3ccc(OC)cc3OC)c2)cc1	inactive	
CCCN=C1N(C)C[C@@H]2[C@@H]3C(=O)N(Cc4ccccc4)C(=O)[C@@H]3[C@](C)(C(=O)OC)N12	inactive	
O=C(COC(=O)CSc1ccccc1)Nc1ccc(F)cc1F	inactive	
O=C(NCC#CCSc1nnc(-c2cccc3ccccc23)o1)c1cccs1	inactive and 10 µM (active)	
COc1ccc(N=C(C)c2sc3ccccc3c2O)cc1	inactive	
Cn1cc[n+](C)c1COc1ccc(C=O)cc1	inactive	
CCOC(=O)N1CCN(C(=O)C(C)NC(=O)c2ccco2)CC1 (stereo not drawn)	inactive	
Cc1ccc(/C=C/C(=O)Nc2ccc([N+](=O)[O-])c(NC(=O)/C=C/c3ccc(C)o3)c2)o1	22.4 µM (active)	
O=C1c2ccccc2C(=O)c2c1cccc2N1CCN(CCO)CC1	inactive	
CCOc1cc(/C=N/O)cc(Br)c1OC	inactive	
COc1ccccc1-c1sc2ccccc2c1C#CC1(O)CCCCC1	inactive	
COc1ccc(-c2nnc(SCC(=O)c3cccs3)o2)c(OC)c1	inactive	
Cc1ccc(OCC(=O)NC(C)c2ccccc2)cc1C (stereo not drawn)	inactive	
Cc1ccc(S(=O)(=O)NCCC(=O)OCC(=O)N(C)c2ccccc2)cc1	inactive	
Cc1cc(C(=O)COc2ccccc2Cl)c(C)n1C1CC1	inactive	
O=C1c2ccccc2C(=O)c2c1cccc2N1CCN(Cc2ccccc2)CC1	14.1 µM (active)	
Cc1cc(C=O)c(C)n1-c1ccc(NC2CCCCC2)c([N+](=O)[O-])c1	15.8 µM (active)	
COc1ccc(Cc2nnc(N/N=C/c3ccccc3O)[nH]c2=O)cc1OC	8.91 µM (active)	
CC[C@@]1(C(=O)OC)N[C@H](CN(C)C(C)=O)[C@@H]2C(=O)N(C)C(=O)[C@@H]21	inactive	
O=C(Nc1ncccc1O)c1ccc(C(=O)c2ccccc2)cc1	inactive	

Reference: PubChem BioAssay AID485360 (National Center for Advancing Translational Sciences (NCATS), 2010)
